Test results as given in PubChem BioAssay (Tox21).
Inconclusive results are not listed. Where a call stands in place of a potency, no number is given. The source made the active and inactive calls. Unless noted, calls come from the whole dose curve; as a rule, active = well fitted curve in the direction sought with a large enough effect in the repeat runs; inconclusive = weak or mixed curves; inactive = no such curve, though single readings can be large; an effect the other way counts as inactive or inconclusive.

Tests used:
[1] = qHTS RealTime-Glo MT Cell Viability Assay in HepG2 cells - 32 hour (AID 1224877); note: nearly all actives have a fitted effect of over 55% in size
Summary of the method: (§1)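 Cells + NanoLuc/prosubstrate dispensed (600 cells/well) → 5 h at 37 C/5% CO2 → compounds in DMSO transferred → 40 h incubation at 37 C, luminescence read at 0, 8, 16, 24, 32, 40 h.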

[2] = A CellTox Green Cytotoxicity Assay to monitor cytotoxicity in HepG2 cells - 24 hour (AID 1224878); note: nearly all actives have a fitted effect of over 45% in size
Summary of the method: (§2)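 Read-out is fluorescence of a cyanine dye excluded from live cells that stains DNA of dead HepG2 cells, with signal proportional to cytotoxicity. Plates were read at 0, 8, 16, 24, 32 and 40 h after compound addition.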

[3] = A CellTox Green Cytotoxicity Assay to monitor cytotoxicity in HepG2 cells - 40 hour (AID 1224879); note: nearly all actives have a fitted effect of over 40% in size
Summary of the method: as §2

[4] = qHTS RealTime-Glo MT Cell Viability Assay in HEK293 cells - 0 hour (AID 1224880); note: top concentration of the series differs between compounds; nearly all actives have a fitted effect of over 45% in size
Summary of the method: (§3)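 Cells were seeded together with NanoLuc luciferase and a prosubstrate that viable cells reduce to a luciferase substrate. After a 5 h incubation at 37 C/5% CO2, compounds were added and luminescence was measured repeatedly during 40 h of treatment.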

[5] = A CellTox Green Cytotoxicity Assay to monitor cytotoxicity in HEK293 cells - 32 hour (AID 1224881); note: nearly all actives have a fitted effect of over 40% in size
Summary of the method: (§4)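 Nonlytic real-time cytotoxicity: HEK293 + CellTox Green reagent plated, 5 h preincubation, pintool compound addition (23 nL in DMSO), 37 C for 40 h, fluorescence measured at successive time points.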

[6] = A CellTox Green Cytotoxicity Assay to monitor cytotoxicity in HepG2 cells - 0 hour (AID 1224882); note: nearly all actives have a fitted effect of over 35% in size
Summary of the method: as §2

[7] = A CellTox Green Cytotoxicity Assay to monitor cytotoxicity in HEK293 cells - 8 hour (AID 1224884); note: nearly all actives have a fitted effect of over 35% in size
Summary of the method: as §4

[8] = qHTS RealTime-Glo MT Cell Viability Assay in HepG2 cells - 16 hour (AID 1224885); note: nearly all actives have a fitted effect of over 50% in size
Summary of the method: as §1

[9] = qHTS RealTime-Glo MT Cell Viability Assay in HEK293 cells - 24 hour (AID 1224886); note: top concentration of the series differs between compounds; nearly all actives have a fitted effect of over 50% in size
Summary of the method: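 Tox21 10K qHTS, HEK293, 600 cells/well, RealTime-Glo reagent co-dispensed with cells; 5 h preincubation, compound by pintool, 37 C, luminescence at 0–40 h.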

[10] = qHTS RealTime-Glo MT Cell Viability Assay in HEK293 cells - 8 hour (AID 1224887); note: top concentration of the series differs between compounds; nearly all actives have a fitted effect of over 50% in size
Summary of the method: as §3

[11] = A CellTox Green Cytotoxicity Assay to monitor cytotoxicity in HEK293 cells - 16 hour (AID 1224888); note: nearly all actives have a fitted effect of over 35% in size
Summary of the method: as §4

[12] = qHTS RealTime-Glo MT Cell Viability Assay in HepG2 cells - 0 hour (AID 1224889); note: nearly all actives have a fitted effect of over 50% in size; note: potency is the fitted concentration of half-maximal effect
Summary of the method: as §1

[13] = A CellTox Green Cytotoxicity Assay to monitor cytotoxicity in HepG2 cells - 8 hour (AID 1224890); note: nearly all actives have a fitted effect of over 45% in size
Summary of the method: as §2

[14] = qHTS assay to identify small molecule antagonists of the estrogen receptor alpha (ER-alpha) signaling pathway using the BG1 cell line in the presence of 0.1 nM 17-beta-estradiol - cell viability counter screen (AID 1259241); note: nearly all actives have a fitted effect of over 40% in size
Summary of the method: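 Viability in VM7Luc4E2 cells after 22 hr compound exposure under 0.1 nM 17beta-estradiol stimulation, by CellTiter-Fluor.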

[15] = qHTS assay to identify small molecule antagonists of the androgen receptor (AR) signaling pathway using the MDA cell line in the presence of 0.5 nM R1881 - cell viability counter screen (AID 1259242); note: nearly all actives have a fitted effect of over 45% in size
Summary of the method: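 Counter screen for cytotoxicity run in the same wells as the AR antagonist reporter screen: MDA-kb2 cells were treated 16 hr with test compounds and 0.5 nM R1881, then live-cell protease activity was measured by fluorescence.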

[16] = qHTS assay to identify small molecule HDAC inhibitors (AID 1259364)
Summary of the method: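 Luminescence from a cell-permeant luminogenic class I/II HDAC substrate reports endogenous deacetylase activity in intact HCT-116 cells treated with compounds for 2 h.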

[17] = target: Estrogen receptor (Homo sapiens) (UniProt P03372); assay: qHTS assay to identify small molecule antagonists of the estrogen receptor alpha (ER-alpha) signaling pathway using the BG1 cell line in the presence of 0.1 nM 17-beta-estradiol (AID 1259244); note: nearly all actives have a fitted effect of over 50% in size
Summary of the method: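 Cells: VM7Luc4E2, endogenous ER-alpha, 4x ERE-luc stable. Pre-culture 5 d, phenol red-free, charcoal-stripped FBS. Plated 24 h, compound + E2 0.1 nM final, 22 h 37C/5% CO2. Readout ONE-Glo luminescence.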

[18] = qHTS assay to identify small molecule phospholipidosis (PLD) inducers (AID 1259344; active = well fitted curve in the direction sought with a large enough effect; an effect the other way counts as inactive or inconclusive)
Summary of the method: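 HepG2 cells on collagen I, attached 4 h at 37 C, were co-treated with compound and LipidTOX Red dye for 24 h at 37 C, then fixed with paraformaldehyde plus Hoechst 33342 and imaged by high-content microscopy for phospholipid accumulation.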

[19] = target: Androgen receptor (Homo sapiens) (UniProt P10275); assay: qHTS assay to identify small molecule antagonists of the androgen receptor (AR) signaling pathway using the MDA cell line in the presence of 0.5 nM R1881 (AID 1259243); note: nearly all actives have a fitted effect of over 50% in size
Summary of the method: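 Luciferase luminescence is the read-out: compounds are tested for suppressing 0.5 nM R1881-driven MMTV reporter activity in MDA-kb2 cells after 16 hr at 37C.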

[20] = A CellTox Green Cytotoxicity Assay to monitor cytotoxicity in HepG2 cells - 32 hour (AID 1224883); note: nearly all actives have a fitted effect of over 50% in size
Summary of the method: as §2

Estrogen receptor (Homo sapiens), sequence (P03372 whole entry, looked up): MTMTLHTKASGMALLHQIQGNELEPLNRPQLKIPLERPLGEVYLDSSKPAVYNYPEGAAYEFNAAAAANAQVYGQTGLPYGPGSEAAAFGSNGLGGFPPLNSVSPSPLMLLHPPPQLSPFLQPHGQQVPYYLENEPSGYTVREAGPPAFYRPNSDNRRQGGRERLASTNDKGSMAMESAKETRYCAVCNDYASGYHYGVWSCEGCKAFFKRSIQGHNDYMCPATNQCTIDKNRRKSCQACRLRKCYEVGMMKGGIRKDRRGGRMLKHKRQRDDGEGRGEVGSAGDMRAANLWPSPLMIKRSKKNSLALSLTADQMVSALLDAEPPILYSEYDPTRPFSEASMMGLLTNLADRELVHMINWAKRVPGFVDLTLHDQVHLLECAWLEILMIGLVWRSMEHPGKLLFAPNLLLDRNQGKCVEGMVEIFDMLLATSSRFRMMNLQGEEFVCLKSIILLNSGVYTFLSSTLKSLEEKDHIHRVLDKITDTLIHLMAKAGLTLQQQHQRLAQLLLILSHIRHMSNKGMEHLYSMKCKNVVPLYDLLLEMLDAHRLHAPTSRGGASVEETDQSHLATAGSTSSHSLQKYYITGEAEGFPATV
Androgen receptor (Homo sapiens), sequence (P10275 whole entry, looked up): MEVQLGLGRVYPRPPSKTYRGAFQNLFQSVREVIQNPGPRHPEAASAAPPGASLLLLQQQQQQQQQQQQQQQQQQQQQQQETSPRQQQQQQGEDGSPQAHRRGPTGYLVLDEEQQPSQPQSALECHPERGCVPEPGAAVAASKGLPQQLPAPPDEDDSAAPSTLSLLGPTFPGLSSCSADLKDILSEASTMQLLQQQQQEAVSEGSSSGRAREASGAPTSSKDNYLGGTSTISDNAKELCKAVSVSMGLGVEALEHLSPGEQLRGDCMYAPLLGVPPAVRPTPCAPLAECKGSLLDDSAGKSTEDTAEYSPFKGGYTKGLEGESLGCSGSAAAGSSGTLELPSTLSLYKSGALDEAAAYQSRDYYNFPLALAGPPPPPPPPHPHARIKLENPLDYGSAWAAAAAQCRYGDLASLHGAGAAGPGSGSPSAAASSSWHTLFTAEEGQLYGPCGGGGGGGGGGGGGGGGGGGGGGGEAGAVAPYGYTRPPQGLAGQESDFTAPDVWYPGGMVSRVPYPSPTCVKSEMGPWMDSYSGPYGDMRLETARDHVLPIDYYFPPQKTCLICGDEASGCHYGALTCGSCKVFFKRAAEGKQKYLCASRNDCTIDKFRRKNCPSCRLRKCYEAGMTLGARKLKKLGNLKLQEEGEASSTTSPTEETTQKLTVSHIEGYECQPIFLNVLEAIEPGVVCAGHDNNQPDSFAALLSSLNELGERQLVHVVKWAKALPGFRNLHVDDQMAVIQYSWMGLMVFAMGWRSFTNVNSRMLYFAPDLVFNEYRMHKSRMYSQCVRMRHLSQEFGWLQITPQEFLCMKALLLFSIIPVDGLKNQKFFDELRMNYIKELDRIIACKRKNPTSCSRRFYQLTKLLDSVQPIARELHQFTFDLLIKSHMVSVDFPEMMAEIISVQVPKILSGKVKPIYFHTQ

In the case of `CCCCCCCCS(=O)(=O)O`, the outcome [1] is reported as “inactive”, the Potency [2] is reported as “inactive” and the Potency [3] is reported as “inactive”. For the same molecule, the Potency [4] was “inactive”, the Potency [5] was “inactive” and the Potency [6] was “inactive”. The Potency [7] was “inactive”, the outcome [8] was “inactive” and the outcome [9] was “inactive”. For the same molecule, the outcome [10] was “inactive”, the Potency [11] was “inactive” and the Potency [12] was “inactive”. For the same molecule, the Potency [13] was “inactive”, the outcome [14] was “inactive” and the outcome [15] was “inactive”. The Potency [16] was “inactive”.

For `CCN1CCN(C(=O)N[C@@H](C(=O)N[C@@H]2C(=O)N3[C@@H]2SC(C)(C)[C@H]3C(=O)O)c2ccccc2)C(=O)C1=O`, the outcome [1] was “inactive”, the Potency [2] was “inactive” and the Potency [3] was “inactive”. The Potency [4] was “inactive”, the Potency [5] was “inactive” and the Potency [6] was “inactive”. The outcome [8] was “inactive”, the outcome [10] was “inactive” and the Potency [11] was “inactive”. The Potency [12] was “inactive”, the Potency [13] was “inactive” and the outcome [14] was “inactive”. For the same molecule, the outcome [15] was “inactive”, the outcome [17] was “inactive” and the Potency [18] was “inactive”. For the same molecule, the Potency [16] was “inactive”.

With `N#Cc1ccccc1C#N` the outcome [1] was “inactive”, the Potency [2] was “inactive” and the Potency [3] was “inactive”. For the same molecule, the Potency [4] was “inactive”, the Potency [5] was “inactive” and the Potency [6] was “inactive”. For the same molecule, the Potency [7] was “inactive”, the outcome [8] was “inactive” and the outcome [10] was “inactive”. For the same molecule, the Potency [11] was “inactive”, the Potency [12] was “inactive” and the Potency [13] was “inactive”. For the same molecule, the outcome [14] was “inactive”, the outcome [15] was “inactive” and the Potency [19] was “inactive”. For the same molecule, the outcome [17] was “inactive” and the Potency [16] was “inactive”.

In the case of `N#CC1(N)CCCCC1`, the outcome [1] is reported as “inactive”, the Potency [2] is reported as “inactive” and the Potency [3] is reported as “inactive”. For the same molecule, the Potency [4] was “inactive”, the Potency [5] was “inactive” and the Potency [6] was “inactive”. For the same molecule, the outcome [8] was “inactive”, the outcome [10] was “inactive” and the Potency [11] was “inactive”. The Potency [12] was “inactive”, the Potency [13] was “inactive” and the outcome [14] was “inactive”. The outcome [15] was “inactive”, the outcome [17] was “inactive” and the Potency [16] was “inactive”.

In the case of `Cc1cc(C)c(C)c(C)c1`, the outcome [1] is reported as “inactive”, the Potency [2] is reported as “inactive” and the Potency [3] is reported as “inactive”. The Potency [4] was “inactive”, the Potency [5] was “inactive” and the Potency [6] was “inactive”. The Potency [7] was “inactive”, the outcome [8] was “inactive” and the outcome [10] was “inactive”. The Potency [11] was “inactive”, the Potency [12] was “inactive” and the Potency [13] was “inactive”. For the same molecule, the outcome [14] was “inactive”, the outcome [15] was “inactive” and the outcome [17] was “inactive”. For the same molecule, the Potency [16] was “inactive”.

With `C[C@]12C=CC(=O)C=C1[C@@H](F)C[C@@H]1[C@@H]2[C@@H](O)C[C@@]2(C)[C@H]1CC[C@]2(O)C(=O)CO` the outcome [1] was “inactive”, the Potency [2] was “inactive” and the Potency [3] was “inactive”. For the same molecule, the Potency [5] was “inactive”, the Potency [6] was “inactive” and the Potency [20] was “inactive”. The Potency [7] was “inactive”, the outcome [8] was “inactive” and the outcome [9] was “inactive”. The Potency [11] was “inactive”, the Potency [12] was 10.7 µM (active) and the Potency [13] was “inactive”. For the same molecule, the outcome [14] was “inactive”, the outcome [15] was “inactive” and the outcome [17] was “inactive”. For the same molecule, the Potency [18] was “inactive” and the Potency [16] was “inactive”.

For `C=C(C)C(=O)OCCCC`, the Potency [2] was “inactive”, the Potency [3] was “inactive” and the Potency [4] was “inactive”. The Potency [5] was “inactive”, the Potency [6] was “inactive” and the Potency [20] was “inactive”. For the same molecule, the Potency [7] was “inactive”, the outcome [8] was “inactive” and the outcome [9] was “inactive”. The outcome [10] was “inactive”, the Potency [11] was “inactive” and the Potency [12] was “inactive”. The Potency [13] was “inactive”, the outcome [14] was “inactive” and the outcome [15] was “inactive”. For the same molecule, the Potency [19] was “inactive” and the Potency [16] was “inactive”.

For `C=CCON/C(CCC)=C1\C(=O)CC(C)(C)C(C(=O)OC)=C1O`, the outcome [1] was “inactive”, the Potency [4] was “inactive” and the Potency [5] was “inactive”. For the same molecule, the Potency [6] was “inactive”, the Potency [7] was “inactive” and the outcome [8] was “inactive”. The outcome [9] was “inactive”, the outcome [10] was “inactive” and the Potency [11] was “inactive”. The Potency [12] was “inactive”, the Potency [13] was “inactive” and the outcome [14] was “inactive”. The outcome [15] was “inactive” and the Potency [16] was “inactive”.

With `Cc1cc2c(cc1CC(=O)c1sccc1S(=O)(=O)Nc1onc(C)c1Cl)OCO2` the outcome [1] was “inactive”, the Potency [2] was “inactive” and the Potency [3] was “inactive”. The Potency [5] was “inactive”, the Potency [6] was “inactive” and the Potency [20] was “inactive”. For the same molecule, the Potency [7] was “inactive”, the outcome [8] was “inactive” and the outcome [9] was “inactive”. For the same molecule, the outcome [10] was “inactive”, the Potency [11] was “inactive” and the Potency [13] was “inactive”. For the same molecule, the outcome [14] was “inactive”, the outcome [15] was “inactive” and the outcome [17] was “inactive”. For the same molecule, the Potency [16] was “inactive”.

In the case of `O=C(OOC(=O)c1ccccc1)c1ccccc1`, the outcome [1] is reported as “inactive”, the Potency [2] is reported as “inactive” and the Potency [3] is reported as “inactive”. The Potency [5] was “inactive”, the Potency [6] was “inactive” and the Potency [20] was “inactive”. For the same molecule, the Potency [7] was “inactive”, the outcome [8] was “inactive” and the Potency [11] was “inactive”. For the same molecule, the Potency [12] was “inactive”, the Potency [13] was “inactive” and the outcome [14] was “inactive”. The outcome [15] was “inactive”, the outcome [17] was “inactive” and the Potency [18] was “inactive”. The Potency [16] was “inactive”.

For `O=C1Nc2ccccc2C1=O`, the outcome [1] was “inactive”, the Potency [2] was “inactive” and the Potency [3] was “inactive”. The Potency [4] was “inactive”, the Potency [5] was “inactive” and the Potency [6] was “inactive”. For the same molecule, the outcome [8] was “inactive”, the Potency [11] was “inactive” and the Potency [12] was “inactive”. For the same molecule, the Potency [13] was “inactive”, the outcome [15] was “inactive” and the Potency [16] was “inactive”.

In the case of `CCCCCCCCCCCCCCCC/C=C/C1CC(=O)OC1=O` (stereo unspecified), the outcome [1] is reported as “inactive”, the Potency [2] is reported as “inactive” and the Potency [3] is reported as “inactive”. For the same molecule, the Potency [4] was “inactive”, the Potency [5] was “inactive” and the Potency [6] was “inactive”. The Potency [7] was “inactive”, the outcome [8] was “inactive” and the outcome [9] was “inactive”. The outcome [10] was “inactive”, the Potency [11] was “inactive” and the Potency [12] was “inactive”. For the same molecule, the Potency [13] was “inactive”, the outcome [14] was “inactive” and the outcome [15] was “inactive”. For the same molecule, the Potency [16] was “inactive”.

With `CCCCN1C(=O)c2ccccc2C1=O` the outcome [1] was “inactive”, the Potency [4] was “inactive” and the Potency [5] was “inactive”. The Potency [6] was “inactive”, the Potency [7] was “inactive” and the outcome [8] was “inactive”. The outcome [9] was “inactive”, the Potency [11] was “inactive” and the Potency [12] was “inactive”. For the same molecule, the Potency [13] was “inactive”, the outcome [14] was “inactive” and the outcome [17] was “inactive”.

With `COc1ccc(Cl)cc1C` the outcome [1] was “inactive”, the Potency [2] was “inactive” and the Potency [3] was “inactive”. For the same molecule, the Potency [4] was “inactive”, the Potency [5] was “inactive” and the Potency [6] was “inactive”. The Potency [7] was “inactive”, the outcome [8] was “inactive” and the outcome [9] was “inactive”. For the same molecule, the outcome [10] was “inactive”, the Potency [11] was “inactive” and the Potency [12] was “inactive”. The Potency [13] was “inactive”, the outcome [14] was “inactive” and the outcome [15] was “inactive”. The Potency [16] was “inactive”.
